D2 PAM-1 – positively modulates the human D2 dopamine receptor allosterically; P14416; HEK293 T-REx D2, calcium flux, EC20 dopamine potentiation; potentiation, % at 10 µM; 340,000 compounds, 0.34% hits;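 active means potentiation over 3 SD above the plate norm, cut at about 30% in these data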
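Primary screen. Calcium kinetics in induced HEK293 T-REx D2 cells: compound pre-addition 180 s, EC20 dopamine, 180 s more.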
D2 PAM-2 – potentiates the human D2 dopamine receptor allosterically. P14416. DiscoveRx D2 beta-arrestin cells, luminescence, 90 min; 100% = 57 uM dopamine signal. potentiation, % (no concentration beside the values). 360,000 compounds, 0.23% hits; in the data active means potentiation above about 50%; inconclusive means mostly about 30% to 49%
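D2 cells co-treated with compound plus 50 nM dopamine (EC20) for 90 min at 37 deg C to detect potentiation. Beta-arrestin recruitment was read as enzyme-fragment luminescence after 1 h at ambient temperature. Full response was set by 57 uM dopamine.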
D2 antagonist – antagonizes the human D2 dopamine receptor; HEK293 TREx D2 cells, calcium flux, dopamine EC80; inhibition, % at 10 µM; 340,000 compounds, 2% hits; in the data active means inhibition above about 30%; inactive means below that, where a call was filed
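Overnight-induced (tetracycline, 30 C) HEK293 T-REx cells carrying force-coupled D2 receive a no-wash calcium dye, then compound, then EC80 dopamine at 180 s; signals are read kinetically throughout.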
D2 ag-1 – agonists of human D2 dopamine receptor; P14416; HEK293 T-REx D2 cells, calcium flux agonist mode; activation, % at 2 µM; 340,000 compounds, 0.53% hits; AID 485358;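 active means activation over 3 SD above normal in the single-dose calcium agonist read, cut at about 30% in these data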
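In this primary screen, compounds producing a positive calcium signal within 180 s of addition to tetracycline-induced, force-coupled HEK293 Trex D2 cells are flagged; cells are dye-loaded with a no-wash calcium kit beforehand.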
D2 ag-2 – activates the human D2 dopamine receptor | DiscoveRx PathHunter D2 beta-arrestin, luminescence, 90 min; 100% = 57 uM dopamine signal | 360,000 compounds, 0.084% hits | P14416 | activation, % (test concentration not listed); in the data active means activation above about 40%; inconclusive means between about 15% and that limit
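Agonist mode: compounds alone added to overnight-plated D2 PathHunter cells for 90 min at 37 C, with 57 uM final dopamine (EC100) defining full response. Beta-arrestin recruitment detected by chemiluminescent reagent, read after 1 h at ambient temperature.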
D3 arrestin ag – activates human D3 dopamine receptor beta-arrestin recruitment; DiscoveRx D3 beta-arrestin cells, luminescence, 90 min; 2,300 compounds, 4% hits; Potency, µM (doses to about 76.9 µM), usual class: activators; shares compounds with D2 ag-1; further: nearly all actives have a fitted effect of over 70% in size
Target sequence (P35462 whole entry, looked up): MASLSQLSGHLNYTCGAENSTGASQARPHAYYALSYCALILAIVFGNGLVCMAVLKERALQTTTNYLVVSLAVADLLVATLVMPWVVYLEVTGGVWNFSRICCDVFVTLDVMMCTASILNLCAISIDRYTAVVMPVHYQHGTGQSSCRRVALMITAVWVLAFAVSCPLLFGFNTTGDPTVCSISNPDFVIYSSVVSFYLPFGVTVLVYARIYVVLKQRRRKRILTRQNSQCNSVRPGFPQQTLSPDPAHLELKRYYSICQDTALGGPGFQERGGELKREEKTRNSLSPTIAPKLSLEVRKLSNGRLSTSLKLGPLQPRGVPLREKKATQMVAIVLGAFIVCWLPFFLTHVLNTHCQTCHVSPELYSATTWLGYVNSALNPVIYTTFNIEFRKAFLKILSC
D2 ag-3 – counter-screen for D3 agonists: human D2 dopamine receptor agonism; Potency, µM (top dose mostly 76.9 µM), actives largely listed as activators; shares compounds with D2 ag-1; AID 720507; 2,300 compounds, 5.9% hits; DiscoveRx PathHunter D2 beta-arrestin, luminescence, 90 min; response scale: percent relative to full dopamine signal; further: nearly all actives have a fitted effect of over 70% in size
Each line names hits and unclear results; the compound was inactive in the other large screens (follow-up assays come after a bar, where shown). Hits are enriched below; roughly 2.4% of the tested compounds scored in any of these assays. Unless noted, the call rests on the fitted dose curve; in most records, active means well fitted activation curve with a large enough effect; inconclusive means small, poorly fitted or top-dose-only effect; inactive means flat fitted curve, though single readings scatter.

COc1ccc(C(OCC(O)CNCCc2ccccc2)c2ccc(OC)cc2)cc1 (stereo unspecified)	D2 ag-1 51 | D3 arrestin ag inactive | D2 ag-3 inactive
Cc1ccc(/C(N)=N/OC(=O)c2ccc3c(c2)OCO3)cc1	none
COc1ccc(OC)c(/C=C/C(=O)Nc2ccc(C(=O)OCCC(C)C)cc2)c1	none (no result: D2 PAM-2, D2 antagonist, D2 ag-2)
O=C(CSc1ncccn1)Nc1cccc2ccccc12	none | D3 arrestin ag inactive | D2 ag-3 inactive
Cc1ccc(-n2nc(C)c(C(=O)NCCCN3CCN(c4ccccc4F)CC3)c2-n2cccc2)cc1	none (no result: D2 PAM-2, D2 antagonist, D2 ag-2)
Cc1cc(C(C)(C)C)cc(S(=O)(=O)NCCc2ccncc2)c1C	none | D3 arrestin ag inactive | D2 ag-3 inactive
Cc1oc(-c2ccccc2F)nc1CN1CCC(C(=O)NCc2cccs2)CC1	D2 ag-1 52 | D3 arrestin ag inactive | D2 ag-3 inactive
CCOc1ccccc1NC(=O)NCc1ccccc1	D2 antagonist 42
O=C(NCCNS(=O)(=O)c1ccccc1)c1ccc([N+](=O)[O-])cc1	D2 ag-1 58 | D3 arrestin ag inactive | D2 ag-3 inactive
N#Cc1ccsc1NC(=O)CN1CCN(c2ccccc2)CC1	D2 ag-1 48.5 | D3 arrestin ag inactive | D2 ag-3 inactive
COc1cccc(CN2CCN(c3ncccn3)CC2)c1	D2 antagonist 95, D2 ag-1 93, D2 ag-2 55 | D3 arrestin ag inconclusive | D2 ag-3 0.63µM
O=C1CC(=C2c3ccccc3-c3ccccc32)C(=O)N1CCCCN1CCN(c2ccccc2)CC1	D2 antagonist 44, D2 ag-1 73 | D3 arrestin ag inactive | D2 ag-3 inactive
CCNC(=S)NNC(=O)c1ccccc1OC(F)F	D2 antagonist 33 | D3 arrestin ag inactive | D2 ag-3 inactive
Cc1ccc(NC(=O)Cn2cnc3c(nnn3Cc3ccc(F)cc3)c2=O)cc1	none
CCC(=O)Nc1nc(-c2ccc3c(c2)OCCO3)cs1	D2 antagonist 32
COc1ccc(C(=O)Nc2ccc(NC(=O)c3ccccc3)cc2)cc1S(=O)(=O)N1CCOCC1	none
CCOc1ccc(OCc2cccc(C(=O)O)c2)cc1	none
COC(=O)CN(c1ccccc1F)S(=O)(=O)c1ccccc1	none
COc1cccc(CN2CCN(Cc3cc4ccccc4o3)CC2CCO)c1 (stereo unspecified)	D2 ag-1 43 | D3 arrestin ag inactive | D2 ag-3 inactive
CCC(=O)c1ccc(OCC(O)CN2CCN(c3ccccn3)CC2)cc1 (stereo unspecified)	D2 antagonist 74, D2 ag-1 80, D2 ag-2 60 | D3 arrestin ag 0.89µM | D2 ag-3 2µM
CN(CC(=O)Nc1ccccc1Br)C(=O)c1ccc2c(=O)n3c(nc2c1)CCC3	none | D3 arrestin ag inactive | D2 ag-3 inactive
CCOC(=O)N1CCC(NC(=O)C2CCN(S(=O)(=O)c3cccc4cccnc34)CC2)CC1	D2 antagonist 51.2
CC(C)(O)C#Cc1ccc(CN2CCN(C3CCCCC3)C(CCO)C2)s1 (stereo unspecified)	D2 ag-1 42 | D3 arrestin ag inactive | D2 ag-3 inactive
CC(OC(=O)/C=C/c1ccco1)C(=O)NC1CCCCC1C (stereo unspecified)	none | D3 arrestin ag inactive | D2 ag-3 inactive
CCCCN(CCCC)Cc1cc(=O)oc2cc(C)c(Cl)cc12	none (no result: D2 PAM-1, D2 antagonist, D2 ag-1)
CC(C)(C)OC(=O)N1CCC(c2c(C(=O)O)cnn2-c2ccccc2Cl)CC1	none
CCOC(=O)N1CCC(N2CCN(Cc3ccc(F)c(F)c3)C(CCO)C2)CC1 (stereo unspecified)	D2 ag-1 40 | D3 arrestin ag inactive | D2 ag-3 inactive
CCc1ccc(-n2nc(C)c3c(C)cc(=O)n(CC(=O)N(CC)Cc4ccccc4)c32)cc1	none (no result: D2 PAM-2, D2 antagonist, D2 ag-2)
O=C(N[C@H]1CCC(=O)N(CCSc2ccc(Br)cc2)CC1)OCc1ccccc1	none | D3 arrestin ag inactive | D2 ag-3 inactive
O=C(NCC(c1ccco1)N1CCN(c2ccccc2F)CC1)C(=O)NC1CC1 (stereo unspecified)	D2 antagonist 32.7 | D3 arrestin ag inconclusive | D2 ag-3 inconclusive
CC(C)OP(=O)(c1ccc(N(C)C)cc1)C(O)c1ccccc1F (stereo unspecified)	none
CCOc1ccc(NC(=O)c2cc(C3CC3)nc3c2cnn3C(C)C)cc1OC	none
COc1ccccc1N1CCN(C2CCCN(C(=O)c3cc(C)oc3C)C2)CC1 (stereo unspecified)	none
Nc1nonc1-n1nnc(C(=O)N/N=C/c2cccs2)c1-c1ccc2c(c1)OCO2	none | D3 arrestin ag inactive | D2 ag-3 inactive
COc1cccc(CNC(=O)CCC(=O)N2CC(C)Sc3ccccc32)c1 (stereo unspecified)	none (no result: D2 PAM-2, D2 antagonist, D2 ag-2)
O=C1N=C(N2CCOCC2)S/C1=C/c1ccc(-c2ccc(F)cc2)o1	D2 ag-1 55, D2 ag-2 inconclusive | D3 arrestin ag inactive | D2 ag-3 inconclusive
CN(C)c1ccc(C(=O)/C=C/c2cccnc2)cc1	none (no result: D2 PAM-1, D2 antagonist, D2 ag-1)
COc1ccc(CC(C)N2CCN(Cc3ccccc3)CC2)c(OC)c1 (stereo unspecified)	D2 antagonist 83.0, D2 ag-1 59.4 | D3 arrestin ag inactive | D2 ag-3 inactive
O=C(O)c1cc2cc(S(=O)(=O)O)ccc2cc1O	none (no result: D2 PAM-1, D2 antagonist, D2 ag-1)
CCCCNc1nc(CC(C)=O)ns1	D2 antagonist 30, D2 ag-1 50 | D3 arrestin ag inactive | D2 ag-3 inactive
COc1ccc(CN2C3CCC2CC(NC(=O)c2cc(OC)c(OC)c(OC)c2)C3)cc1 (stereo unspecified)	none (no result: D2 antagonist, D2 ag-1)
COc1cc(OC)c2c(-c3ccccc3)cc(=O)oc2c1C(CC(=O)N1CCN(c2ccccc2)CC1)c1ccc2c(c1)OCO2 (stereo unspecified)	none (no result: D2 PAM-2, D2 ag-2)
CC(=O)NCC1CCCN(Cc2cn(-c3ccccc3)nc2-c2ccc3c(c2)OCO3)C1 (stereo unspecified)	none
O=C(NCC1CCOCC1)C1Cc2c(-c3ccccc3Oc3ccccc3)ccnc2O1 (stereo unspecified)	none (no result: D2 PAM-1, D2 antagonist, D2 ag-1)
Cc1cc(C)c(C)c(OCCOCCN2CCN(C)CC2)c1	none
COc1ccc(-c2cn3nc(N4CCCC(C(=O)NCc5ccc(Cl)cc5)C4)sc3n2)cc1 (stereo unspecified)	none (no result: D2 PAM-2, D2 antagonist, D2 ag-1, D2 ag-2)
CCOC(=O)Cn1cnc2c(nnn2-c2cccc(OC)c2)c1=O	none
COc1cc(-c2nnc(SCC(=O)N3CCCc4ccccc43)o2)cc(OC)c1OC	none (no result: D2 PAM-2, D2 antagonist, D2 ag-2)
